# Compound activity deposited in PubChem BioAssay by several laboratories.
# Most compounds without a hit are left out; they make up all but 4.2% or so of the library.
# tim23-1 inh = tim23-1 yeast growth inhibition; 1.3% of 330,000 active; AID 463212; inhibition, % at 20 µM; S. cerevisiae tim23-1 growth, BacTiter-Glo luminescence, 24 h;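 active = growth inhibition of the mutant yeast at or above 50%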;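 also: temperature-sensitive mutant grown at 25 °C; plate controls were DMSO-treated mutant yeast for no effect and medium wells lacking yeast for full effect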
# V-ATPase pH = regulators of yeast V-ATPase proton transport; S. cerevisiae, pHLuorin cytosolic pH fluorescence; response, % at 10 µM; AID 504577; 0.37% of 350,000 active; in the data active = response mostly above about 7.3%, no sharp cut-off; inactive = mostly below about 5.4%; also: actives read high
# NALP1 inh = NALP1 inhibition; S. cerevisiae NALP1/ASC/caspase-1 growth, X-gal OD620, 72 h; inhibition, % at 10 µM; 0.61% of 280,000 active; AID 2071; in the data active = inhibition mostly above about 24%, no sharp cut-off; inactive = mostly below about 32%
# tim10-1 inh = growth inhibitors of tim10-1 mutant yeast | S. cerevisiae tim10-1 ts strain growth, BacTiter-Glo, 24 h | inhibition, % at 20 µM | 2.2% of 330,000 active;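 active = inhibition of at least 40%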;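 also: mutant grown at 25 °C; 0% = DMSO wells with yeast and 100% = wells holding no yeast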
# TIM10 inh = TIM10 yeast growth inhibition. inhibition, % at 10 µM. 1.4% of 330,000 active. S. cerevisiae TIM10 strain growth, BacTiter-Glo luminescence, 24 h;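 active = inhibition of 40% or more at the single tested concentration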;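 also: wild-type TIM10 isogenic control strain grown at permissive 25 °C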
# NLRP3 yeast inh = blocks the NALP3 inflammasome reconstituted in yeast. inhibition, % at 10 µM. Yeast reconstituted NLRP3/ASC/caspase-1, beta-gal luminescence, 24 h. 0.39% of 330,000 active. AID 2825;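 active = inhibition of 50% or more; inactive = inhibition below 50%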;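 also: plate controls were induced DMSO wells for no effect and uninduced yeast grown without galactose for full effect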
# tim10-1 confirm = confirmation of tim10-1 mutant yeast growth inhibitors; shares compounds with tim10-1 inh; S. cerevisiae tim10-1 ts strain growth, BacTiter-Glo, 24 h; inhibition, % at 20 µM; 56% of 7,400 active;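 active = inhibition of yeast growth at or above a set limit in either of two repeat tests at 20 µM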;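 also: tim10-1 mutant grown at permissive 25 °C to find synthetic lethal compounds; 0% = DMSO yeast wells and 100% = medium wells without yeast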
# * = called active by the depositor; x = not tested or not shown.
SMILES,tim23-1 inh,V-ATPase pH,NALP1 inh,tim10-1 inh,TIM10 inh,NLRP3 yeast inh,tim10-1 confirm
Cc1nn(Cc2ccccc2Cl)c(C)c1NC(=O)C1C2CCC(O2)C1C(=O)O (stereo unspecified),x,-3,-2,x,x,x,x
O=C(/C=C(/c1ccc(Cl)cc1)n1cncn1)c1ccccc1,36,0,30,43*,19,-2,31*
CCOc1ccc2nc(NC(=O)CN3CCN(c4ccccn4)CC3)sc2c1,6,x,x,27,15,9,x
Cc1ccc(NC(=S)NNC(=O)CSc2nnc(-c3ccc(Cl)cc3)n2C2CCCCC2)cc1,36,2,5,42*,25,16,35*
CCOC(=O)c1ccc(N2C(=O)C3C(C2=O)C(C(=O)c2ccc(Cl)cc2)N2CCCC32)cc1 (stereo unspecified),26,3,7,42*,32,18,29*
CCOC(=O)Cc1csc(NC(=S)NC(=O)C(C)(C)C)n1,34,-3,14,41*,17,-3,18
CC(NC(=O)Nc1cccc([N+](=O)[O-])c1)(C(F)(F)F)C(F)(F)F,40,x,13,42*,22,15,33*
Cc1ccc(OC(C)C(=O)Nc2ccc(S(=O)(=O)N3CCOCC3)cc2)cc1 (stereo unspecified),16,0,-9,13,11,26,x
O=C1/C(=C\c2ccco2)CCC/C1=C\c1ccco1,48,-3,-7,38,30,3,x
CC(C)n1nnnc1SCC(=O)c1ccc2c(c1)OCCO2,21,4,16,24,21,19,x
COc1cccc(CNC(=O)c2ccc(NC(=O)C3=CSCCO3)cc2)c1,47,5,-5,45*,3,8,6
COc1cccc2cc(C(=O)OCc3ccccc3)c(=O)oc12,45,-2,23,42*,24,18,23
Cc1ccc(-n2c(O)c(C=Nc3cc(C)on3)c3ccccc3c2=O)c(C)c1,35,-3,32,17,11,31,x
CCOc1ccc(N2C(=O)CC(N3CCN(c4ccc(Cl)cc4)CC3)C2=O)cc1 (stereo unspecified),16,-1,8,45*,2,17,24
CCC(c1ccccc1)c1nnc(NC(=O)c2ccco2)s1 (stereo unspecified),10,-4,x,7,8,-1,x
COc1ccc(C(=O)OCCCOC(=O)c2ccc(OC)cc2OC)c(OC)c1,14,-2,10,-6,-10,22,x
Cc1ccc(C(=O)N2CCN(c3cccc(C)c3C)CC2)o1,26,0,1,22,8,19,x
COc1cccc(Cn2cc(N)cn2)c1,-1,1,-3,-3,8,19,x
CCC(=O)c1ccc(OCC(=O)OCC(=O)N2CCCc3ccccc32)cc1,48,-2,x,43*,13,6,28
CCN(CC)C(=O)CCc1nnc(CCc2c[nH]c3ccccc23)o1,13,2,8,16,14,-12,x
CC(C)(C)c1ccc(C(=O)CC(Sc2ccc(Cl)cc2)C(=O)O)cc1 (stereo unspecified),42,3,9,41*,40,10,51*
Cc1ccc(-c2[nH]ncc2C(=O)c2ccc(Br)cc2)c(O)c1,43,-4,16,42*,7,14,23
O=C(CSc1nnc(SCc2ccccc2)s1)NNC(=S)Nc1ccccc1,33,-1,6,46*,38,14,28
CS(=O)(=O)N(CC(=O)Nc1cccc(F)c1)Cc1ccccc1,7,-3,22,49*,-12,4,5
C[C@H](NC(=O)c1ccc(Br)cc1)C(=O)NCc1ccc(S(N)(=O)=O)cc1,12,0,2,-1,-7,7,x
SMILES,tim23-1 inh,V-ATPase pH,NALP1 inh,tim10-1 inh,TIM10 inh,NLRP3 yeast inh,tim10-1 confirm
CCC(=O)N1CCN(c2ccc(NC(=O)c3ccc([N+](=O)[O-])o3)cc2Cl)CC1,x,-3,3,x,x,x,x
COc1ccc(N2C(=O)CC(N3CCC(c4nc5ccccc5[nH]4)CC3)C2=O)cc1 (stereo unspecified),17,-3,11,31,18,-10,x
COc1ccc(S(=O)(=O)N2CCN(C(=O)c3cccc(Cl)c3)CC2)cc1,41,-4,5,56*,20,16,27
COc1ccc(NS(=O)(=O)c2ccc(N3C(=O)CCC3=O)cc2)cc1,-4,-2,19,10,-9,4,x
CCCn1cc(SCC(=O)Nc2ccc3c(c2)OCO3)c2ccccc21,29,-3,44,43*,15,28,21
Cc1ccc(OCCN2CCN(c3ncnc4sc(C)c(C)c34)CC2)cc1,36,4,-5,47*,33,13,31
Cc1ccc(NC2=C/C(=N/S(=O)(=O)c3cccs3)c3ccccc3C2=O)cc1,21,-3,17,37,20,20,x
CCCN(CCC)C1=N/C(=C\c2ccco2)C(=O)N1c1ccccc1,48,-1,-5,35,15,9,x
CC12CC(c3ccccc3O1)N(C(=O)c1ccco1)C(=S)N2c1ccccc1 (stereo unspecified),46,-2,12,42*,38,7,27
N#C/C(=C\c1cccnc1)c1nc2c(s1)CCCC2,13,-2,-5,43*,20,41,32*
COc1cc(C(=O)OC(C)C(=O)NC2CCCCC2C)c([N+](=O)[O-])cc1OC (stereo unspecified),17,-3,x,19,4,-4,x
Fc1ccc(F)c(NC(=S)NCCc2ccccc2)c1,28,-3,20,46*,35,36,28
COc1ccc(Nc2nc(N)c(C(=O)c3ccc(OC)cc3)s2)cc1,37,0,11,44*,20,16,0
CCOc1cc(/C=C2\C(=O)N(Cc3ccco3)C(C)=C2C(=O)OC)ccc1O,46,-8,6,17,30,18,x
COc1cccc(OC)c1C(=O)NC(=S)N1CCN(c2ccc(C(F)(F)F)cc2[N+](=O)[O-])CC1,-20,-3,4,-1,-15,3,x
CCC(C(=O)OCC(=O)Nc1cc(Cl)cc(Cl)c1)c1ccccc1 (stereo unspecified),29,0,24,40*,24,9,26
Cc1sc2ncnc(N3CCCCC3)c2c1C,39,2,-1,19,5,19,x
